The list is not random: actives were taken first. Their share in the collection is about 7.3%.
uPA generation = cell surface uPA generation inhibition | cell surface uPA generation assay, qHTS | Potency, µM (doses to about 38.3 µM), inactives show at the highest dose activity change, negative = inhibition, usual class: inhibitors | 330,000 tested, 0.31% active | AID 540303; active = well fitted inhibition curve with a large enough effect; inconclusive = small, poorly fitted or top-dose-only effect; inactive = no such curve, though single readings can be large or run the other way; tested in mouse RAW 264.7 cells; note: % is set by controls: 0 for no effect and ±100 for the full control effect; nearly all actives have a fitted effect of over 55% in size
Rab9 prom act = activates the Rab9 promoter. Huh7 Rab9 promoter-luciferase reporter, luminescence, 24 h. Potency, µM (titrated, usually from 9.22 µM), without a hit: at the highest dose activation, negative = inhibition, hits mostly activators. 320,000 tested, 2.8% active. AID 485297; note: % of control where 0% means no effect; nearly all actives have a fitted effect of over 60% in size
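Quantitative HTS format; Huh7 Rab9-luciferase reporter cells (1500/well) receive compound 2 h post-plating, incubate 24 h at 37 °C, then get luciferase reagent for 10 min before luminescence reading.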
NPC1 prom act = NPC1 promoter activation | Huh7 NPC1 promoter luciferase reporter, 24 h | Potency, µM (titrated, usually from 9.22 µM), for the others: at the top dose activation, hits mostly activators | 320,000 tested, 2.4% active | AID 485313; note: % of control where 0% means no effect; nearly all actives have a fitted effect of over 60% in size
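Luminescence from an NPC1 promoter-driven luciferase reporter in stably transfected Huh7 cells was measured after 24 h compound treatment at 37 °C, followed by 10 min ambient incubation with luciferase detection reagent.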
ELG1 genotoxic = induces genotoxicity in HEK293T cells with luciferase-tagged ELG1; HEK293T ELG1-luciferase reporter, luminescence, 16 h; Potency, µM (titrated, usually from 46 µM), for the others: top-dose activity change, positive = activation, usual class: activators; 330,000 tested, 1.3% active; note: % of control where 0% means no effect; nearly all actives have a fitted effect of over 60% in size
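ELG1-luciferase HEK293T cells, 2,000/well; compound pinned in; 16 hr, 37 °C, 5% CO2; ONE-Glo, 30 min RT; luminescence on CCD imager.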
FLuc modulator = inhibits or activates purified firefly luciferase, miR-21 counter-screen; Potency, µM (highest dose often 57.5 µM), inactives show at the highest dose activity change, negative = inhibition, usual class: inhibitors; AID 588342; purified FLuc, Km substrates, luminescence inhibition; 360,000 tested, 6.9% active;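 note: plate controls were vehicle for no effect and reference inhibitor for full effect; nearly all actives have a fitted effect of over 55% in size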
Target sequence (P08659 whole entry, looked up): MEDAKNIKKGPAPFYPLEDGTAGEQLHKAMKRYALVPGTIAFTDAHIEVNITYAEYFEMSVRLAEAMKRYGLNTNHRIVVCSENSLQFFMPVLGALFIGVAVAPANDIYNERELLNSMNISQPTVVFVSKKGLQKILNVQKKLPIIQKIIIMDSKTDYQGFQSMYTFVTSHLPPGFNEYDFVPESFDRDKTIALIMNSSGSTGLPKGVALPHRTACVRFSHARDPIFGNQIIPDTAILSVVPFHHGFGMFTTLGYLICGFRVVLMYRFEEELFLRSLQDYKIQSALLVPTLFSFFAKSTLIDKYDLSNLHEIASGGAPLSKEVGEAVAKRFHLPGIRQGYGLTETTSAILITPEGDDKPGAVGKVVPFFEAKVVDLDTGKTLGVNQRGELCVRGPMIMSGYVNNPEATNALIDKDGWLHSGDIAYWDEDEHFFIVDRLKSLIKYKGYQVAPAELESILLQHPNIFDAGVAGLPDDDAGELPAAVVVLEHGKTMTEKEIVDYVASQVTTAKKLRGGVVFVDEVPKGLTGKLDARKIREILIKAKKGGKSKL
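Biochemical qHTS of compounds, final roughly 60 µM downward over six points, against 10 nM purified firefly luciferase using Km concentrations of substrates (10 uM D-luciferin, 10 uM ATP) in Tris acetate pH 7.5 buffer; luminescence output.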
SMN2 splice up = enhancers of SMN2 splice variant expression | HEK293 SMN2-luciferase splicing reporter, luminescence, 30-36 h | Potency, µM (top dose mostly 46.1 µM), inactives show at the highest dose activity change, positive = activation, hits mostly activators | 210,000 tested, 2.8% active; note: % of control where 0% means no effect; nearly all actives have a fitted effect of over 55% in size
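HEK293 cells carry an SMN2 […]–luciferase reporter in which exon 7 inclusion puts luciferase in frame. Cells were plated 10-12 h before compound addition, then incubated 30-36 h at 37C. ONE-Glo luminescence was read; sodium butyrate at 4.5 mM final served as control.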
Starred values were filed as active, the others as inactive; [ ] = dose if it differs, or a comment. Unless noted, calls come from the whole dose curve; as a rule, active = well fitted curve in the direction sought with a large enough effect; inconclusive = small, poorly fitted or top-dose-only effect, or another doubt; inactive = no such curve, though single readings can be large; an effect the other way counts as inactive or inconclusive. Potency is the fitted concentration of half-maximal effect.

What do the screens show for `COc1ccc2c(c1-c1c3c(cc(Br)c1OC)CCCC3)CCCC2`?
SMN2 splice up: 8%

How did O=C(O)c1ccc(Nc2nc3ccccc3n3cnnc23)cc1 do in these assays?
FLuc modulator: 7.6µM*; SMN2 splice up: 0%

Results for CCOC(=O)c1c(C)[nH]c(C)c1S(=O)(=O)N(C)CC(=O)Nc1ccc(C)cc1Br ?
FLuc modulator: 4%

How did CCCCOC(=O)c1ccc(NC(=O)c2ccc3c(c2)CCN3S(C)(=O)=O)cc1 do in these assays?
FLuc modulator: -7%; SMN2 splice up: -6%

What do the screens show for `COc1ccccc1NS(=O)(=O)c1cccc(C(=O)N/N=C/c2ccc3c(c2)OCCO3)c1`?
uPA generation: 5%; Rab9 prom act: 2%; NPC1 prom act: -1%; ELG1 genotoxic: 4%; FLuc modulator: 11µM*; SMN2 splice up: 23%

How did COCCNS(=O)(=O)c1ccc(-c2ccc(Cl)cc2)cc1 do in these assays?
Rab9 prom act: -13%; NPC1 prom act: 0%; ELG1 genotoxic: 2%; FLuc modulator: -9%

How did O=C(Nc1cccc2cccnc12)c1cccc2ccccc12 do in these assays?
uPA generation: 6%; Rab9 prom act: -6%; NPC1 prom act: -1%; ELG1 genotoxic: 13%; FLuc modulator: inconclusive; SMN2 splice up: -23%

How did O=C(Nc1cccc(-c2nc3ncccc3o2)c1)c1sc2cc(Cl)ccc2c1Cl do in these assays?
uPA generation: 8%; Rab9 prom act: 16%; NPC1 prom act: 5%; ELG1 genotoxic: inconclusive; FLuc modulator: -12%; SMN2 splice up: -9%

How did COCCNC(=O)c1ccccc1-c1nc(-c2ccccc2OC)no1 do in these assays?
uPA generation: 0%; Rab9 prom act: 0%; NPC1 prom act: inconclusive; ELG1 genotoxic: 2%; FLuc modulator: inconclusive; SMN2 splice up: -28%

What do the screens show for `CC1=CCC(C(=O)O)C(C(=O)Nc2ccc(-c3nc4ccc(C)cc4s3)cc2)C1` (stereo not given)?
uPA generation: -5%; Rab9 prom act: 23%; NPC1 prom act: inconclusive; ELG1 genotoxic: 5.2µM*; FLuc modulator: 3.4µM*

What do the screens show for `COc1cccc(OC)c1C(=O)Nc1cccc(-c2ccc(N3CCOCC3)nn2)c1`?
uPA generation: -8%; Rab9 prom act: 1.8µM*; NPC1 prom act: inconclusive; ELG1 genotoxic: 0%; FLuc modulator: 1.5µM*

What do the screens show for `Cc1c(Cl)cccc1NC(=O)N1CCC(CN2CCCC2)CC1`?
FLuc modulator: 3%

How did O=C(Nc1ccc2c(c1)OCO2)Nc1ccc2c(c1)OCO2 do in these assays?
uPA generation: -12%; Rab9 prom act: 1.8µM*; NPC1 prom act: 1.4µM*; ELG1 genotoxic: inconclusive; FLuc modulator: inconclusive; SMN2 splice up: 7.9µM*

What do the screens show for `CCOC(=O)CSc1nnc(NC(=O)c2cccc([N+](=O)[O-])c2)s1`?
uPA generation: -2%; Rab9 prom act: -3%; NPC1 prom act: 0%; ELG1 genotoxic: -1%; FLuc modulator: 11µM*; SMN2 splice up: -1%

What do the screens show for `CCn1c(=O)c2cc(C(=O)N3CCN(c4cccc(OC)c4)CC3)sc2c2ccccc21`?
FLuc modulator: -4%; SMN2 splice up: -35%

What do the screens show for `COc1ccc(NC(=O)c2nc(C)c(C3(C)CC(c4cccnc4)=NO3)s2)cc1` (stereo not given)?
uPA generation: 1.6µM*; Rab9 prom act: -18%; NPC1 prom act: -23%; ELG1 genotoxic: -9%; FLuc modulator: -10%

How did CC(=O)Nc1ccc(-c2cc3ccccc3o2)cc1 do in these assays?
uPA generation: -3%; Rab9 prom act: 3.2µM*; NPC1 prom act: 2.2µM*; ELG1 genotoxic: inconclusive; FLuc modulator: 3µM*; SMN2 splice up: 11µM*

How did COc1ccc(NC(=O)c2oc3ccccc3c2NC(=O)COc2ccc(C(C)C)cc2)c(OC)c1 do in these assays?
FLuc modulator: -4%; SMN2 splice up: 1%

What do the screens show for `CCCCNC(=O)/C(C#N)=C/c1ccc2c(c1)OCCO2`?
uPA generation: 2%; Rab9 prom act: 1%; NPC1 prom act: -1%; ELG1 genotoxic: inconclusive; FLuc modulator: 9.5µM*; SMN2 splice up: 14%

What do the screens show for `CCC1=NN(C(=O)c2ccccc2O)C(O)(c2ccccc2)C1` (stereo not given)?
uPA generation: 11µM*; Rab9 prom act: 4%; NPC1 prom act: -3%; ELG1 genotoxic: 0%; FLuc modulator: inconclusive

What do the screens show for `C/C(=N\Nc1ncc(Cl)cc1Cl)c1ccccn1`?
uPA generation: -3%; Rab9 prom act: -13%; NPC1 prom act: 0%; ELG1 genotoxic: inconclusive; FLuc modulator: 0.17µM*; SMN2 splice up: -88%

How did Cc1cc(/C=N/NC(=O)c2ccc(CN3CCOCC3)cc2)c(C)n1-c1ccccc1 do in these assays?
Rab9 prom act: -1%; NPC1 prom act: 1%; ELG1 genotoxic: inconclusive; FLuc modulator: 6.7µM*; SMN2 splice up: -51%

What do the screens show for `CC(C)c1nc2sc3c(SCCN(C)C)ncnc3c2c2c1CCC2`?
uPA generation: 0%

How did COc1ccc(NC(=O)Nc2nnc(C(C)C)s2)cc1 do in these assays?
Rab9 prom act: inconclusive; NPC1 prom act: 3.5µM*; ELG1 genotoxic: inconclusive; FLuc modulator: 21µM*; SMN2 splice up: 26%

Results for O=C(COc1ccccc1Cl)Nc1cccnc1 ?
uPA generation: -21%; Rab9 prom act: inconclusive; NPC1 prom act: inconclusive; ELG1 genotoxic: inconclusive; FLuc modulator: 19µM*

How did COC(=O)C1=C(CSc2nnnn2C)NC(=O)NC1c1cc(C)ccc1C (stereo not given) do in these assays?
uPA generation: -7%; Rab9 prom act: 0%; NPC1 prom act: -4%; ELG1 genotoxic: -1%; FLuc modulator: 3%; SMN2 splice up: 25µM*

What do the screens show for `O=C(Nc1ccc(-c2cn3ccsc3n2)cc1)C1CCCC1`?
uPA generation: -9%; Rab9 prom act: 3.2µM*; NPC1 prom act: 4µM*; ELG1 genotoxic: 1.8µM*; FLuc modulator: 1.3µM*; SMN2 splice up: inconclusive

What do the screens show for `CCc1ccc(NC(=O)C2CCN(c3nn4cc(-c5ccc(OC)cc5)nc4s3)CC2)cc1`?
FLuc modulator: -3%
